Data as given in PubChem BioAssay (Tox21).
Inconclusive results are not listed. The source made the active and inactive calls. Unless noted, calls come from the whole dose curve; as a rule, active = well fitted curve in the direction sought with a large enough effect in the repeat runs; inconclusive = weak or mixed curves; inactive = no such curve, though single readings can be large; an effect the other way counts as inactive or inconclusive.

How the values were obtained:
[1] = qHTS assay to identify small molecule antagonists of the vitamin D receptor (VDR) signaling pathway - cell viability counter screen (AID 743225); note: nearly all actives have a fitted effect of over 50% in size
How it was run: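 HEK293T VDR-bla; cpd + 1a,25-(OH)2D3 3 nM final, 16 h 37C/5% CO2; B/G FRET substrate 2 h RT; then CellTiter-Glo 30 min RT, luminescence.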

[2] = qHTS assay to identify small molecule agonists of the NFkB signaling pathway - cell viability counter screen (AID 1159515; calls by dose curve; note: series mostly up to about 61 µM; nearly all actives have a fitted effect of over 55% in size)
How it was run: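 NFkB-bla ME-180 cells, 2,000/well, plated overnight at 37 C; compound added for 5 hr at 37 C. Viability read in the same wells as the bla reporter, by CellTiter-Glo luminescence after 30 min at room temperature.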

[3] = qHTS assay to identify small molecule agonists of the endoplasmic reticulum stress response signaling pathway (AID 1159516; active = well fitted activation curve with a large enough effect in the signal ratio in the repeat runs, not every such curve was filed as active; the % refers to the signal ratio)
How it was run: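 CellSensor ESRE-bla HeLa cells, 1,500 per well, plated overnight, then exposed to compounds for 5 hr at 37 C. Beta-lactamase reporter read with LiveBLAzer B/G FRET substrate after 2 hr at room temperature, 405 nm excitation, 460 and 530 nm emission.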

[4] = qHTS assay to identify small molecule agonists of the endoplasmic reticulum stress response signaling pathway - cell viability counter screen (AID 1159517; calls by dose curve;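 note: HeLa cells carrying an ER stress response element beta-lactamase reporter; series mostly up to about 61 µM; nearly all actives have a fitted effect of over 50% in size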)
How it was run: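 CellTiter-Glo was added to wells already read for beta-lactamase FRET, and luminescence was recorded 30 min later. Cells: ESRE-bla HeLa, 1,500 per well, compound exposure 5 hr at 37 C.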

[5] = qHTS assay to identify small molecule antagonists of the retinoid-related orphan receptor gamma (ROR-gamma) signaling pathway - cell viability counter screen (AID 1159520); note: nearly all actives have a fitted effect of over 50% in size
How it was run: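 Tet-on ROR gamma CHO cells (1,000/well) were plated 4 hr, given compounds in DMSO for 2 hr at 37 C, then induced with 1 uM final doxycycline for 16 hr. Viability was read as ATP by CellTiter-Glo luminescence after 30 min.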

[6] = target: Nuclear receptor ROR-gamma (Homo sapiens) (UniProt P51449); experiment: qHTS assay to identify small molecule antagonists of the retinoid-related orphan receptor gamma (ROR-gamma) signaling pathway (AID 1159521;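 note: CHO cells with doxycycline inducible ROR-gamma driving an RORE luciferase reporter; top concentration of the series differs between compounds; nearly all actives have a fitted effect of over 50% in size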)
How it was run: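 Cells were plated, rested 4 h at 37 C, exposed to compounds for 2 h, then given 1 uM final doxycycline hyclate to induce RORγ expression. After 16 h, ONE-Glo luminescence from the ROR response element reporter was measured.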

[7] = qHTS assay to identify small molecule agonists of the AP-1 signaling pathway - cell viability counter screen (AID 1159525; calls by dose curve; note: nearly all actives have a fitted effect of over 55% in size)
How it was run: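 ME-180 AP-1-bla, 2500 cells/well, Opti-MEM + 0.5% dialyzed FBS; overnight 37 °C; cpd 15-pt titration, 5 h 37 °C; CellTiter-Glo 30 min RT; luminescence read; normalised to TOAB and DMSO controls.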

[8] = qHTS assay to identify small molecule agonists of the AP-1 signaling pathway (AID 1159526; calls by dose curve; note: potency is the fitted concentration of half-maximal effect)
[9] = target: Retinoic acid receptor RXR-alpha (Homo sapiens) (UniProt P19793); experiment: qHTS assay to identify small molecule agonists of the RXR signaling pathway (AID 1159527; calls by dose curve; note: nearly all actives have a fitted effect of over 35% in size; note: potency is the fitted concentration of half-maximal effect)
How it was run: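 Cells plated at 2,000/well, rested 5 hr at 37 C, pin-dosed with DMSO compound solutions, incubated 16 hr, then loaded with B/G FRET substrate for 2 hr at RT before dual-emission fluorescence reading.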

[10] = qHTS assay to identify small molecule agonists of the RXR signaling pathway - cell viability counter screen (AID 1159529)
How it was run: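 Steps: seed RXR-alpha-UAS-bla HEK 293T cells in assay medium containing 2% charcoal-stripped FBS; incubate 5 hr; add compounds in DMSO; incubate 16 hr at 37 C; after the bla read, add CellTiter-Glo and read luminescence at 30 min.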

[11] = qHTS assay to identify small molecule antagonists of the retinoid acid receptor (RAR) signaling pathway - cell viability counter screen (AID 1159551); note: nearly all actives have a fitted effect of over 35% in size
How it was run: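 C3RL4 RARE-luciferase cells, 1,000/well, incubated overnight, then dosed with compound plus 1 uM retinol (final). After 6 hr at 37 C, viability read by CellTiter-Glo ATP luminescence following 30 min at room temperature.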

[12] = qHTS assay to identify small molecule antagonists of the retinoic acid receptor (RAR) signaling pathway (AID 1159552; note: nearly all actives have a fitted effect of over 50% in size)
How it was run: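 Retinol at 1 uM final stimulated RARE-luciferase expression in C3RL4 cells exposed to test compounds for 6 hr at 37 C. Reduced luminescence, read 30 min after detection reagent, indicated pathway antagonism.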

[13] = qHTS assay to identify small molecule agonists of the retinoic acid receptor (RAR) signaling pathway (AID 1159553); note: potency is the fitted concentration of half-maximal effect
How it was run: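 C3RL4 RARE-luciferase cells were seeded at 1,000/well and grown overnight at 37 C, then exposed to compounds for 6 hr at 37 C, 5% CO2. Luciferase reagent was added and luminescence was read after 30 min at room temperature.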

[14] = qHTS assay to identify small molecule antagonists of the estrogen related receptor (ERR) signaling pathway from Tox21 library - cell viability counter screen (AID 1224834); note: nearly all actives have a fitted effect of over 30% in size
How it was run: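 ERR reporter cells, 2,000 per well, rested 6 h, then exposed to compound in DMSO for 17.5 hours at 37 C. Viability read as fluorescence after 30 min with CellTiter-Fluor.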

[15] = target: Luciferin 4-monooxygenase (Photinus pyralis) (UniProt P08659); experiment: qHTS assay to identify small molecule inhibitors of firefly luciferase (AID 1224835); note: series mostly up to about 120 µM; nearly all actives have a fitted effect of over 25% in size
How it was run: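 Quantitative HTS format; KM concentrations of both substrates. Purified P. pyralis FLuc activity quantified from luminescence images.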

[16] = qHTS assay to identify small molecule agonists of the constitutive androstane receptor (CAR) signaling pathway - cell viability counter screen (AID 1224836); note: series mostly up to about 92 µM; nearly all actives have a fitted effect of over 45% in size
How it was run: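 Cells were seeded and incubated 4 hrs. Compounds were added across 15 concentrations together with PK11195 at 0.75 uM final. Plates were incubated 23 hrs at 37 C. CellTiter-Fluor was added and fluorescence measured.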

[17] = qHTS assay to identify small molecule antagonists of the constitutive androstane receptor (CAR) signaling pathway - cell viability counter screen (AID 1224837); note: series mostly up to about 92 µM; nearly all actives have a fitted effect of over 45% in size
How it was run: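 HepG2 cells stably carrying hCAR and CYP2B6-2.2kb reporter, stimulated with 50 nM CITCO and compounds at 15 concentrations for 23 h at 37 C. Viability measured by CellTiter-Fluor fluorescence.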

[18] = qHTS assay to identify small molecule antagonists of the estrogen related receptor signaling pathway with the pleiotropic PPARgamma coactivator (PGC) from Tox21 10K library - cell viability counter screen (AID 1224840; active = well fitted cell-killing curve with a large enough effect in the repeat runs, not every such curve was filed as active; note: nearly all actives have a fitted effect of over 40% in size)
How it was run: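 PGC/ERR cells (2,000/well) plated 6 h, then compound-treated for 17.5 h at 37 C. Viability measured by CellTiter-Fluor fluorescence after 30 min at 37 C, multiplexed with the pathway assay.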

Measured: Potency

Sequence of Luciferin 4-monooxygenase (Photinus pyralis) (P08659 whole entry, looked up): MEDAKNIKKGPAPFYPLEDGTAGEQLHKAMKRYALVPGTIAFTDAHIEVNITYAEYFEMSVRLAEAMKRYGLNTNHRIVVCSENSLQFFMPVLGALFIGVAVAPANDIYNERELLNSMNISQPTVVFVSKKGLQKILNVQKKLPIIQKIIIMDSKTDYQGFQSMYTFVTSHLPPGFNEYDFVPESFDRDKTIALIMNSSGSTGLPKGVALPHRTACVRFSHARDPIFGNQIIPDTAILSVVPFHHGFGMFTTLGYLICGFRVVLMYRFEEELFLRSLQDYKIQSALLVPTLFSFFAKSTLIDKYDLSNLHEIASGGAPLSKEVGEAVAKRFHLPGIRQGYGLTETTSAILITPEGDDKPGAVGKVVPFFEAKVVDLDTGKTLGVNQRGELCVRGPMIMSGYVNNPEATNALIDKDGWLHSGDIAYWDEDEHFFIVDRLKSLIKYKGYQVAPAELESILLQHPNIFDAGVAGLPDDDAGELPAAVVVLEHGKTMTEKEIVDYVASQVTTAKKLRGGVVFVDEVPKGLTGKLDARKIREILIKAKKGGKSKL
Sequence of Retinoic acid receptor RXR-alpha (Homo sapiens) (P19793 whole entry, looked up): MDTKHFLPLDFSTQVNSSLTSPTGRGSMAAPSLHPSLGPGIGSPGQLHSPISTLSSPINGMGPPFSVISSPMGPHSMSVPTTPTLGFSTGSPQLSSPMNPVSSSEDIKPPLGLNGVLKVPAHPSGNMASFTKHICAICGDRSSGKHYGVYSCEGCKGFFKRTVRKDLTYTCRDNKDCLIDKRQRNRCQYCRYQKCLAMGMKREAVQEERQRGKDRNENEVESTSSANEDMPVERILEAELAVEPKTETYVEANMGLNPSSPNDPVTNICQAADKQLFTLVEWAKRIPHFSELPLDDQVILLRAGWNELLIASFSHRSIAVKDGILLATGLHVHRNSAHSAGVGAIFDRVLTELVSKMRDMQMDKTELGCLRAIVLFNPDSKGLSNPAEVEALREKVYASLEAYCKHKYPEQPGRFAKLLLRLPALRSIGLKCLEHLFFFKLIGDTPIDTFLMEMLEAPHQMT

CC(C)(C)OC=O
inactive: all assays above

C/C=C(\C)C=O
inactive: all assays above

C=COCCCCO
not listed: [1]
inactive: all other assays above

CCCCCCCCCCCCCCCC/C=C/C1CC(=O)OC1=O (stereo not given)
active: [8] 16.9 µM
inactive: all other assays above

C=CCn1cc[n+](C)c1
inactive: all assays above

O=C1CC2(CCCC2)CC(=O)N1CCNCC1COc2ccccc2O1 (stereo not given)
inactive: all assays above

COc1cc(C(=O)NC2CCCNC2)cc(OC)c1OC (stereo not given)
not listed: [1]
inactive: all other assays above

C/C=C(\C)C(=O)OC/C=C(\C)CCC=C(C)C
active: [9] 21.9 µM
inactive: all other assays above

Nc1ccc(C(=O)NCC(=O)O)cc1
inactive: all assays above

Cc1nnc(C(=O)NC(C)(C)c2nc(C(=O)NCc3ccc(F)cc3)c(O)c(=O)n2C)o1
active: [13] 33.5 µM
inactive: all other assays above

CN(C)c1cc(NC(=O)CNC(C)(C)C)c(O)c2c1C[C@H]1C[C@H]3[C@H](N(C)C)C(=O)C(C(N)=O)=C(O)[C@@]3(O)C(=O)C1=C2O
inactive: all assays above

CC(=O)SC[C@@H](C)C(=O)N1CCC[C@H]1C(=O)N[C@@H](Cc1ccccc1)C(=O)O
inactive: all assays above

CCc1ncc(C)[nH]1
inactive: all assays above

CCCCCCCOC(C)=O
inactive: all assays above
